This is a sample that favours compounds with a hit; in the whole collection about 8.7% have one here.
HP1b chromo inh – HTS for Inhibitors of HP1-beta Chromodomain Interactions with Methylated Histone Tails. Chromobox protein homolog 1 (Homo sapiens), P83916. AlphaScreen HP1-beta / biotin-H3K9me3 peptide binding. Potency, µM (titrated, usually from 114 µM), without a hit: at the top dose activity change, negative = inhibition, hits mostly inhibitors. actives 0.56% (n = 390,000). AID 540317, 2011; further: nearly all actives have a fitted effect of over 70% in size
Target sequence (P83916 whole entry, looked up): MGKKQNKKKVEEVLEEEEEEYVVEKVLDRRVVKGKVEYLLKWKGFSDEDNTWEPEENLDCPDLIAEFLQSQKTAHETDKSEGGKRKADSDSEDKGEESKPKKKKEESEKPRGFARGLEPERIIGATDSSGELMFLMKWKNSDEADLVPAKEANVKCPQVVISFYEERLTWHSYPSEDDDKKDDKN
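AlphaScreen: HP1-beta (50 nM) preformed 30 min with biotin-H3(1-18)K9me3 peptide (50 nM) in PBS pH 7.4, 0.01% Tween-20. Compound added for 30 min at RT, then streptavidin donor/nickel chelate acceptor beads (10 ug/mL) for 30 min.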
12-LOX inh – Primary qHTS assay for inhibitors of human arachidonate 12S-lipoxygenase (ALOX12): Round 2; AID 1671190, 2021; Polyunsaturated fatty acid lipoxygenase ALOX12 (Homo sapiens), P18054; actives 1.1% (n = 580,000); purified 12hLO, xylenol orange hydroperoxide absorbance; Potency, µM (doses to about 108 µM), inactives show top-dose activity change, negative = inhibition, hits mostly inhibitors; further: on the % scale 0 is the no-effect control and ±100 the full control effect
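Hydroperoxide product was detected by ferrous iron/xylenol orange as the 573 to 405 nm absorbance ratio. Arachidonic acid at 40 uM (final) was turned over for 30 min at room temperature by 150 nM human 12hLO, pH 7.0 Hepes buffer, after 15 min compound preincubation.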
JMJD2A Tudor – qHTS Assay for Inhibitors of JMJD2A-Tudor Domain; AlphaScreen JMJD2A-Tudor / H3K4me3 peptide binding; actives 4.4% (n = 390,000); Potency, µM (doses to about 114 µM), for inactives: top-dose activity change, negative = inhibition, usual class: inhibitors; further: on the % scale 0 is the no-effect control and ±100 the full control effect; nearly all actives have a fitted effect of over 50% in size
G9a block – qHTS Assay for Inhibitors of Histone Lysine Methyltransferase G9a | G9a H3K9 monomethylation, AlphaScreen, 2 h | Potency, µM (titrated, usually from 102 µM), for the others: at the top dose activity, negative = inhibition, usual class: inhibitors | actives 8.8% (n = 350,000) | AID 504332, 2011; further: on the % scale 0 is the no-effect control and ±100 the full control effect; nearly all actives have a fitted effect of over 75% in size
Target sequence (Q96KQ7 913-1193 limits assumed): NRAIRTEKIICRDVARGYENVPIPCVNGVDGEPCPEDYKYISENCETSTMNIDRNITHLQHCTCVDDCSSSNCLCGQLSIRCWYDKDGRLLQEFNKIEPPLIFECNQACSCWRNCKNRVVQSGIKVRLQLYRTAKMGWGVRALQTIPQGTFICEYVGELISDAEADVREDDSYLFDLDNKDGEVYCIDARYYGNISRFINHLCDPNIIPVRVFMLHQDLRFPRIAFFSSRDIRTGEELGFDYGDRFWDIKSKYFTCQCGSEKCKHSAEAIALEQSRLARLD
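Enzyme 20 nM + cpd, 15 min RT; add b-H3K9 pep 500 nM / SAM 20 uM; 2 h RT; anti-H3K9me1 Ab 0.5 ug/mL + SA donor / anti-rabbit acceptor beads 20 ug/mL each, 10 min; AlphaScreen read.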
BAZ2B block – qHTS Assay for Inhibitors of BAZ2B; Bromodomain adjacent to zinc finger domain protein 2B (Homo sapiens), Q9UIF8; AlphaScreen BAZ2B-H3K14Ac peptide displacement; Potency, µM (series often up to 114 µM), inactives show at the highest dose activity change, negative = inhibition, most hits filed as inhibitors; actives 4.4% (n = 360,000); AID 504333, 2011; further: on the % scale 0 is the no-effect control and ±100 the full control effect; nearly all actives have a fitted effect of over 60% in size
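AlphaScreen displacement: compounds (up to 110uM) incubated 30 min at room temperature with a preformed 50 nM BAZ2B/50 nM biotinylated H3K14Ac peptide complex in PBS pH 7.4 with Tween-20. Donor and acceptor beads at 10 ug/mL final added, 20 min light-protected before reading.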
Sfp PPTase inh – qHTS Assay for Inhibitors of Bacillus subtilis Sfp phosphopantetheinyl transferase (PPTase); Biochemical Sfp PPTase activity, qHTS; Potency, µM, inactives show largest response in the series, negative = inhibition, most hits filed as inhibitors; actives 3.5% (n = 310,000); AID 1490, 2009;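 further: the enzyme is Sfp with the accession as filed and its product quenches rhodamine fluorescence; 0% = enzyme reaction without inhibitor and -100% = no enzyme wells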
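Fluorescence-quenching assay: 15 nM Sfp-PPTase preincubated 15 min at room temperature with compound, then 5 uM rhodamine-CoA and 12.5 uM BHQ-2-labelled YbbR peptide added. Fluorescence (ex 525/em 598 nm) read at start and after 30 min; difference gives rate.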
Numbers without * were called inactive; ! = not active in a repeat; [ ] = another dose, or the depositor's remark. The call rests on the fitted dose curve; in most records, active means well fitted curve in the direction sought with a large enough effect; inconclusive means small, poorly fitted or top-dose-only effect, or another doubt; inactive means no such curve, though single readings can be large; an effect the other way counts as inactive or inconclusive. Potency means the concentration at half of the fitted maximal effect.

Results for C#CCn1cc(/C=N/Nc2nc3ccccc3[nH]2)c2ccccc21 ?
HP1b chromo inh: inconclusive; 12-LOX inh: inconclusive; JMJD2A Tudor: 50.1µM*; G9a block: 50.1µM*; BAZ2B block: 39.8µM*; Sfp PPTase inh: 11.2µM*

What do the screens show for `COc1cccc(C2c3cc4c(cc3OC(NNC(N)=O)C2C)OCO4)c1O` (stereo unspecified)?
HP1b chromo inh: -13.0%; 12-LOX inh: 15.8µM*; JMJD2A Tudor: inconclusive

Results for O=C(Nc1nnc(SCC(=O)N2CCOCC2)s1)c1ccccc1 ?
HP1b chromo inh: 30.8%; 12-LOX inh: -17.2%; JMJD2A Tudor: inconclusive; G9a block: 10µM*; BAZ2B block: 3.3%; Sfp PPTase inh: 6.4%

How did CCN(CC)CCCN1C(=O)C(=O)/C(=C(/O)c2ccc(C)cc2)C1c1ccccn1 (stereo unspecified) do in these assays?
HP1b chromo inh: -1.3%; 12-LOX inh: 0.0%; JMJD2A Tudor: 89.1µM*; G9a block: 14.1µM*; BAZ2B block: inconclusive; Sfp PPTase inh: inconclusive

How did CCNC(=O)CCc1c(CC)nn(-c2ccccc2)c1Oc1ccccc1F do in these assays?
12-LOX inh: 3.6%

Results for Cc1ccccc1C(=O)NC1CCN(c2cc(C(F)(F)F)ncn2)CC1 ?
12-LOX inh: 1.4%

How did Cn1c(=O)c2c([nH]c(=S)n2Cc2ccc(Cl)cc2)n(C)c1=O do in these assays?
HP1b chromo inh: inconclusive; 12-LOX inh: inconclusive; JMJD2A Tudor: 5.62µM*; G9a block: 1.26µM*; BAZ2B block: 22.4µM*; Sfp PPTase inh: 20µM*

Results for CCN(CCNC(=O)c1cccc(N2CCCC2=O)c1)c1ccccc1 ?
HP1b chromo inh: 13.9%; 12-LOX inh: -14.2%; JMJD2A Tudor: -11.3%; G9a block: 50.1µM*; BAZ2B block: -26.8%; Sfp PPTase inh: 21.4%

Results for CCOc1ccccc1C(=O)Nc1nnc(SCC(=O)N2CCOCC2)s1 ?
HP1b chromo inh: 28.1%; 12-LOX inh: -0.8%; JMJD2A Tudor: 14.1%; G9a block: -3.7%; BAZ2B block: -37.0%; Sfp PPTase inh: 12.9%

What do the screens show for `Cc1cc(NC(=O)CSc2nnc(Cc3cccn3C)n2CCc2ccccc2)no1`?
HP1b chromo inh: -6.8%; 12-LOX inh: inconclusive; JMJD2A Tudor: -23.4%; G9a block: 6.1%; BAZ2B block: inconclusive; Sfp PPTase inh: -10.8%

What do the screens show for `Cc1cc(C)cc(N2CC(c3nc(-c4ccccn4)no3)CC2=O)c1` (stereo unspecified)?
12-LOX inh: 32.4%

How did CCN1CCN(c2ccc(NC(=O)CCc3c(C)nc4c(-c5ccccc5)c(C)nn4c3C)cc2)CC1 do in these assays?
HP1b chromo inh: -5.7%; 12-LOX inh: inconclusive; JMJD2A Tudor: inconclusive; G9a block: 79.4µM*; BAZ2B block: -7.2%; Sfp PPTase inh: 6.8%

Results for CCc1ccc(OCC(=O)NNC(=S)NC(=O)C2CCCCC2)c(Br)c1 ?
HP1b chromo inh: 8.7%; 12-LOX inh: 7.94µM*; JMJD2A Tudor: inconclusive; G9a block: inconclusive; BAZ2B block: -12.4%; Sfp PPTase inh: 11.9%

What do the screens show for `COC(=O)N/N=C/c1cn(Cc2ccccc2F)c2ccccc12`?
HP1b chromo inh: 10.8%; 12-LOX inh: 91.9%; JMJD2A Tudor: -22.7%; G9a block: -4.5%[12.7 µM]; BAZ2B block: inconclusive; Sfp PPTase inh: -7.0%

Results for Cc1ccc(S(=O)(=O)CC(=O)N(CCCN2CCOCC2)c2nc3c(F)cccc3s2)cc1 ?
HP1b chromo inh: 12.8%; 12-LOX inh: -12.2%; JMJD2A Tudor: -8.2%; G9a block: inconclusive; BAZ2B block: -6.8%

Results for CC1=NN(c2ccccc2)C(=O)/C1=C\N1CC(C)OC(C)C1 (stereo unspecified) ?
HP1b chromo inh: 13.7%; 12-LOX inh: -28.7%; JMJD2A Tudor: -30.0%; G9a block: 79.4µM*; BAZ2B block: inconclusive; Sfp PPTase inh: -1.8%

Screening results deposited in PubChem BioAssay by National Center for Advancing Translational Sciences (NCATS).
